These results are taken from PubChem BioAssay.

Activity calls are given as the source filed them.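 The calls were made as follows, unless noted: active = GFP response above 150% of the DMSO level; inconclusive = fewer than 70 events counted for a yeast strain; inactive = the rest.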

Test [1] is described as follows: hit retest on RPL19A-GFP reporter strain – cell-based, S. cerevisiae, flow cytometry, cherry picks, mother/daughter gates, confirmation (AID 2270;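 active = GFP response below 50% of the DMSO control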). To be noted: 3 h, at 10 µM, stronger effect = lower value, 100 = same GFP as DMSO wells.
The nature of test [2]: yeast TOR pathway reporter LAP4-GFP change – cell-based, cherry picks, flow cytometry, mother/daughter gates, confirmation (AID 2271;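 active = GFP response above 150% of the DMSO control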;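 also: ratio of sample to DMSO plate mean so 100% equals DMSO level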). The note with it: S. cerevisiae LAP4-GFP strain, 3 h, at 10 µM, stronger effect = higher value, 100 means same as DMSO control.
Test [3] can be described thus: TOR pathway reporter MEP2-GFP, retest of hits – S. cerevisiae, flow cytometry GFP, cherry picks, confirmation (AID 2272;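 active = GFP response above 150% of the DMSO control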;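 also: ratio of well signal to plate DMSO mean so 100% equals DMSO level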). To be noted: S. cerevisiae MEP2-GFP strain, 3 h, at 10 µM, stronger effect = higher value. On the technique in general: A flow cytometer gives signals particle by particle.
Test [4] in a line: yeast AGP1-GFP fluorescence change, single-dose – cell-based, flow cytometry, S. cerevisiae, cherry picks, confirmation (AID 2273).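 Also: median GFP channel fluorescence over the whole cell population gate.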 The note with it: S. cerevisiae AGP1-GFP strain, 3 h, at 10 µM.
A short description of test [5]: TOR pathway CIT2 reporter hit retest – S. cerevisiae, GFP fusion, cherry picks, mother/daughter gates, confirmation (AID 2274). The note with it: S. cerevisiae CIT2-GFP strain, flow cytometry, 3 h, at 10 µM, stronger effect = higher value.
[6] abbreviates: measured here: daughter cell gate.
Where [7] appears, read: measured here: mother cell gate.
[8] abbreviates: measured here: daughter cell gate response.
[9] abbreviates: measured here: mother cell gate response.

As to `N#C/C(=C\c1c(N2CCC(C(N)=O)CC2)nc2ccccn2c1=O)C(=O)NCc1ccco1`, the GFP response vs DMSO was 97.8% (inactive) in test [1], 98.8% in test [1] (setting [6]), 97.6% in test [1] (setting [7]) and 102% (inactive) in test [3]. Also, the figures for the GFP response relative to DMSO in test [2], in test [2] (setting [8]) and in test [2] (setting [9]) were 101% (inactive), 99.3% and 99.5%, respectively. In addition, the GFP response, % of DMSO in test [4] is 99.3% (inactive); in test [5] it was 104% (inactive); in test [5] (setting [6]), 102%; in test [5] (setting [7]), 101%.
`CC(=O)Nc1ccc(NC(=O)c2oc3cc(C)c(C)cc3c2C)cc1`: the GFP response vs DMSO in test [1] is 99% (inactive); in test [1] (setting [6]), 96.4%; in test [1] (setting [7]), 99.4%; in test [3], 102% (inactive). The GFP response relative to DMSO is 99.2% (inactive) in test [2], 99.2% in test [2] (setting [8]) and 98.3% in test [2] (setting [9]). The GFP response, % of DMSO in test [4] is 102% (inactive); in test [5] it was 101% (inactive); in test [5] (setting [6]) it was 99.1%; in test [5] (setting [7]), 98.5%.
Regarding `CCOC(=O)C1C(=O)C=C(c2ccc(C)cc2)CC1c1ccco1` (configuration not stated), the GFP response vs DMSO is 99.9% (inactive) in test [1], 97.8% in test [1] (setting [6]), 101% in test [1] (setting [7]) and 102% (inactive) in test [3]. Further, the GFP response relative to DMSO is 109% (inactive) in test [2], 103% in test [2] (setting [8]) and 112% in test [2] (setting [9]). The GFP response, % of DMSO is 102% (inactive) in test [4], 95.2% (inactive) in test [5], 91.5% in test [5] (setting [6]) and 96.6% in test [5] (setting [7]).
For the compound `Cc1cc(=O)n(-c2ccc3ccccc3n2)[nH]1`, the GFP response vs DMSO is 106% (inactive) in test [1], 109% in test [1] (setting [6]), 103% in test [1] (setting [7]) and 102% (inactive) in test [3]. The GFP response relative to DMSO was 115% (inactive) in test [2], 120% in test [2] (setting [8]) and 116% in test [2] (setting [9]). Also, the GFP response, % of DMSO is 99.6% (inactive) in test [4], 112% (inactive) in test [5], 114% in test [5] (setting [6]) and 107% in test [5] (setting [7]).
Consider `Cc1nc(SC2CC(=O)N(c3ccccc3)C2=O)nc2c1CCCC2` (configuration not stated), for which the GFP response vs DMSO in test [1] was 95.4% (inactive); in test [1] (setting [6]), 95.9%; in test [1] (setting [7]), 95.8%; in test [3], 96.2% (inactive). For the same compound, the results for the GFP response relative to DMSO in test [2], in test [2] (setting [8]) and in test [2] (setting [9]) were 97.9% (inactive), 97.6% and 97.2%, respectively. The GFP response, % of DMSO in test [4] is 93.1% (inactive); in test [5], 101% (inactive); in test [5] (setting [6]), 101%; in test [5] (setting [7]), 99.7%.
`O=C(OCC(=O)N1CCN(C(=O)c2ccco2)CC1)c1cc(-c2ccccc2)nc2ccccc12`: the GFP response vs DMSO in test [1] is 76.3% (inactive); in test [1] (setting [6]), 66.6%; in test [1] (setting [7]), 70.5%; in test [3] it was 130% (inactive). Moreover, the GFP response relative to DMSO was 161% (active) in test [2], 117% in test [2] (setting [8]) and 153% in test [2] (setting [9]). The GFP response, % of DMSO was 136% (inactive) in test [4], 134% (inactive) in test [5], 114% in test [5] (setting [6]) and 130% in test [5] (setting [7]).
In the case of `COc1cccc(/C=N\NC(=O)c2cc(OCC(F)(F)F)ccc2OCC(F)(F)F)c1`, the GFP response vs DMSO was 98.6% (inactive) in test [1], 99.1% in test [1] (setting [6]), 97.9% in test [1] (setting [7]) and 100% (inactive) in test [3]. Further, the GFP response relative to DMSO in test [2] is 94.1% (inactive); in test [2] (setting [8]), 92.8%; in test [2] (setting [9]) it was 92.9%. Moreover, the GFP response, % of DMSO in test [4] was 96% (inactive); in test [5] it was 99.7% (inactive); in test [5] (setting [6]) it was 101%; in test [5] (setting [7]), 98.5%.
